Test results taken from PubChem BioAssay (NCATS).
Values joined by “and” are separate entries in the source; they are usually repeats but may differ in a detail not shown here. Equal values may be shown once. Inconclusive results are not listed. Unmarked numbers belong to inactive results. Active and inactive are the calls of the source. The call rests on the fitted dose curve; in most records, active means well fitted curve in the direction sought with a large enough effect; inconclusive means small, poorly fitted or top-dose-only effect, or another doubt; inactive means no such curve, though single readings can be large or run the other way.

Experiment: qHTS Assay for Identifying Gametocytocidal Compounds (AID 743244);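 on max response: actives lower the fluorescent signal which means gametocytes are killed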
Conditions: P. falciparum 3D7 stage III-V gametocytes, alamarBlue, 72 h; max response: hits give low values
Description: Malaria cases and deaths have dropped 50% in 29 countries since 2000 due to the combined effects of long-lasting insecticidal bednets, indoor residual spraying, and artemisinin-based combination therapies (ACTs). This success has raised hopes for malaria eradication and consequently stimulated interest in developing new reagents that block gametocyte transmission such as novel and safe gametocytocidal drugs. However, previous drug development efforts have focused primarily on the asexual parasites that cause symptoms, but not malaria transmission. Consequently, patients can remain infectious for weeks after the clearance of asexual parasites and clinical symptoms. To be transmitted from person to person via a mosquito, the parasites must switch from asexual to sexual development and produce male and female gametocytes. Malaria gametocytes consist of five stages (I, II, III, IV and V). The late stage gametocytes (III, IV and V) are difficult to be cultured in vitro and the long lifespan of mature gametocytes allows them being transmitted from host to mosquitoes unless they are completely eliminated by gametocytocidal agents. To identify gametocytocidal compounds which are capable of killing late stage P. falciparum gametocytes, a high throughput gametocyte viability assay was employed. This assay uses oxidoreduction indicator, alamarBlue, as a general measure of metabolic activity of gametocytes. Within live cells, the nonfluorescent resazurin is reduced to resorufin, a bright red fluorescence dye. Fluorescence decreases upon treatment of gametocytocidal compounds. P. falciparum gametocyte (3D7 strain) was used in this study.
The 1536-well gametocycidal viability assay was based on the previous method of Tanaka et al. Stage III-V gametocytes were tested against three compound libraries, including 4265 compounds from NCGC pharmaceutical collection, 400 from Malaria Box library, and 550 from an internal collection of kinase inhibitors. Briefly, 2.5 ul/well incomplete medium was dispensed into each well of 1,536-well plates using the Multidrop Combi followed by 23 nl compound transferring using the NX-TR Pintool (WAKO Scientific Solutions, San Diego, CA). Then, 2.5 ul/well of gametocytes was dispensed with a seeding density of 20,000 cells/well using the Multidrop Combi. The assay plates were incubated for 72 h at 37C with 5% CO2. After addition of 5 ul/well of 2X AlamarBlue dye (Life Technologies, cat. no. DAL1100), the plates were incubated for 24 h at 37C with 5% CO2 and then were read in a fluorescence detection mode (Ex = 525 nm, Em = 598 nm) on a ViewLux plate reader (PerkinElmer).
On the % scale 0 is the no-effect control and ±100 the full control effect; potency means the concentration at half of the fitted maximal effect.

Compared with `Nc1nc2ccc([N+](=O)[O-])cc2s1`, `Nc1ccc(O)c([N+](=O)[O-])c1` is lower in max response: 8.79% for the first, -7.22% for the second.

Compared with `CSc1nc(N)c2ncn([C@@H]3O[C@H](COP(=O)(O)OP(=O)(O)OP(=O)(O)O)[C@@H](O)[C@H]3O)c2n1`, `Nc1nc(Cl)nc2c1ncn2[C@@H]1O[C@H](COP(=O)(O)OP(=O)(O)OP(=O)(O)O)[C@@H](O)[C@H]1O` is higher in max response: 11.9% for the first, 20.1% for the second.

First: CC(=O)SCC(CC(=O)c1ccc(C)cc1)C(=O)O (stereo not given)
Second: O=C(O)[C@H](CC(=O)N1C[C@H]2CCCC[C@H]2C1)Cc1ccccc1
The max response of the first is higher: 17.7% for the first, -8.96% for the second.

Going from `O=C(/C=C/c1ccccc1)NCCO` to `O=C(O)CC1CC(c2ccccc2)=NO1` (stereo not given), the max response falls from 7.68% to -4.91%.

First: CCCCCCCCCCCCCCCC(=O)OC(C)C
Second: CCCCCCCCCCCCCCCC(=O)NCC(COP(=O)([O-])OCC[N+](C)(C)C)OCC (stereo not given)
The max response of the first is higher: 3.03% for the first, 1.33% for the second.

Compared with `CN(C)CCn1nnnc1SCC1=C(C(=O)O)N2C(=O)[C@@H](NC(=O)Cc3csc(N)n3)[C@H]2SC1`, `CCN(CC)c1ncnc2c1ncn2[C@@H]1O[C@H](COP(=O)(O)OP(=O)(O)C(Br)(Br)P(=O)(O)O)[C@@H](O)[C@H]1O` is lower in max response: 19.2% for the first, -1.02% for the second.

Going from `NCC1OC(O[C@H]2[C@H](O)[C@@H](OC3C(O)C(N)CC(N)C3OC3OC(CO)C(O)C(O)C3N)O[C@@H]2CO)C(N)C(O)C1O` (stereo not given in full) to `NC(=O)C1=CN(C2OC(COP(=O)(O)OP(=O)(O)OC[C@H]3O[C@@H](n4cnc5c(N)ncnc54)[C@H](OP(=O)(O)O)[C@@H]3O)C(O)C2O)C=CC1` (stereo not given in full), the max response falls from 40.6% to -6.13%.

First: OC[C@H]1O[C@@H](n2cnc3c(NC4CCCC4)ncnc32)[C@H](O)[C@@H]1O
Second: Nc1ncnc2c1ncn2[C@@H]1O[C@H](COP(=O)(O)CP(=O)(O)OP(=O)(O)O)[C@@H](O)[C@H]1O
The max response of the first is lower: -3.53% for the first, 13.9% for the second.

First: CC(=O)SCC[N+](C)(C)C
Second: CCCSc1ccc2nc(NC(=O)OC)[nH]c2c1
The max response of the first is higher: 9.88% for the first, 0.499% for the second.

Compared with `O=c1cc(-c2ccccc2)oc2ccccc12`, `c1ccc(CCNc2nc(-c3ccccc3)cs2)cc1` is lower in max response: 7.39% for the first, -4.46% for the second.

Compared with `Oc1cc(O)cc(/C=C/c2ccc(O)c(O)c2)c1`, `COc1cc(SC)ccc1C(=O)N1CCC(Cc2ccccc2)CC1` is lower in max response: 42.8% for the first, 12.7% for the second.

First: NCCCCC(=O)O
Second: O=C(O)CC1CCCc2ccccc2C1O (stereo not given)
The max response of the first is lower: 12.2% for the first, 12.4% for the second.

First: C#C[C@]1(O)CC[C@H]2[C@@H]3CCC4=Cc5oncc5CC4(C)[C@H]3CCC21C (stereo not given in full)
Second: CC1(C)CCC=[N+]1[O-]
The max response of the first is higher: 25.1% for the first, 7.42% for the second.

First: CCCCCCCCCCCCCCCCCCNC(=O)OCC(COP(=O)([O-])OCC[n+]1ccsc1)OC (stereo not given)
Second: Nc1ncnc2c1ncn2[C@@H]1O[C@H](COP(=O)(O)OP(=O)(O)OP(=O)(O)OP(=O)(O)OC[C@@H]2O[C@H](n3cnc4c(N)ncnc43)[C@@H](O)[C@H]2O)[C@@H](O)[C@H]1O
The max response of the first is higher: 12.3% for the first, 11.9% for the second.

Compared with `O=c1[nH]c2ccccc2n1CCCN1CCN(C(c2ccccc2)c2ccccc2)CC1`, `O=C(CCN1CCN(CCO)CC1)N1c2ccccc2Sc2ccc(C(F)(F)F)cc21` is lower in max response: 14.5% for the first, -4.95% for the second.

For `Cc1cc(O)c2ccccc2c1O`, the Potency was 15.8 µM (active).
With `CN(C)c1ccc(N=NS(=O)(=O)O)cc1` the Potency was 35.5 µM (active).
With `N.N.N.N.N.N.N.N.N.N.N.N.N.N.O.O.[Ru+4].[Ru+5].[Ru+5]` the Potency was 0.935 µM (active).
For `COc1cc(NC(C)CCCN)c2ncccc2c1` (stereo not given), the Potency was 2.15 µM (active).
In the case of `COC1=C(OC)C(=O)c2ccccc2C1=O`, the Potency is reported as 3.98 µM (active).
In the case of `O=[N+]([O-])c1ccc2c(c1)S(=O)(=O)C=C2`, the Potency is reported as 1 µM (active).

In the case of `CC[C@H]1OC(=O)[C@H](C)[C@@H](O[C@H]2C[C@@](C)(OC)[C@@H](O)[C@H](C)O2)[C@H](C)[C@@H](O[C@@H]2O[C@H](C)C[C@H](N(C)C)[C@H]2O)[C@](C)(O)C[C@@H](C)C(=O)[C@H](C)[C@@H](O)[C@]1(C)O`, the max response is reported as 1.77% and 0.604%.
For `CCCOC(=O)c1ccc(O)cc1`, the max response was -1.64% and -4.63%.
With `O=C(O)COc1ccc(C(=O)c2cccs2)c(Cl)c1Cl` the max response was -3.69% and 20.3%.
In the case of `Cc1onc(-c2c(F)cccc2Cl)c1C(=O)N[C@@H]1C(=O)N2[C@@H]1SC(C)(C)[C@@H]2C(=O)O`, the max response is reported as 16.8% and -3.16%.
